The record followed here is the supplement of paper PMC6555819.

What all share (assay): PBM binding z-score (relative to random genomic background probes); higher = stronger binding; sequences stand for … in GC…GCGATTGACAGCGTAGAATGAAGG
Assay [1] deals with FXR:RXRa (NR concentration 270 nM, RXRa partner concentration 90 nM). In outline: (§1)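 For binding z-scores, the reference was random background probes on custom Agilent 4×180K protein-binding microarrays. These arrays were incubated 1 h with ligand-free nuclear receptor dimers in PBS pH 7.4, 2% milk, 0.02% Triton X-100, 1 mM DTT, 0.2 mg/mL BSA and 0.4 mg/ml salmon testes DNA. Fluorescence was scanned after antibody detection of each partner (one per run) and regression-normalized.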

Assay [2] relates to LXRa:RXRa (NR concentration 270 nM, RXRa partner concentration 90 nM). In outline: as §1
The subject of assay [3] is LXRa homodimer (NR concentration 270 nM). A digest of the protocol: as §1
The test system of assay [4] is LXRb:RXRa (NR concentration 270 nM, RXRa partner concentration 90 nM). In outline:
as §1

Assay [5] deals with LXRb homodimer (NR concentration 270 nM). A digest of the protocol: as §1
Assay [6] has as its system PPARa:RXRa (NR concentration 270 nM, RXRa partner concentration 90 nM). A digest of the protocol:
as §1

Assay [7] has as its system PPARg:RXRa (NR concentration 180 nM, RXRa partner concentration 90 nM). In outline: as §1
Assay [8] concerns PPARg:RXRa 270nM:90nM, anti-RXR (NR concentration 270 nM, RXRa partner concentration 90 nM). In outline: as §1
Assay [9] relates to PPARg:RXRa 30nM:10nM, anti-RXR (NR concentration 30 nM, RXRa partner concentration 10 nM). A digest of the protocol:
as §1

Assay [10] deals with PPARg:RXRa 90nM:30nM, anti-RXR (NR concentration 90 nM, RXRa partner concentration 30 nM). A digest of the protocol:
as §1

For assay [11], the system named is PPARg:RXRa DBDmut IVT, anti-RXR (DBD mutation: RXRa K156A/R161A, NR concentration 270 nM, RXRa partner concentration 90 nM). In outline: as §1
In assay [12] the test system is PPARg:RXRa IVT, anti-PPARg (NR concentration 270 nM, RXRa partner concentration 90 nM). A digest of the protocol:
as §1

For assay [13], the system named is PPARg DBDmut:RXRa IVT, anti-PPARg (DBD mutation: PPARg1 K132A/R137A, NR concentration 270 nM, RXRa partner concentration 90 nM). In outline: as §1
The subject of assay [14] is PPARg DBDmut IVT, anti-PPARg (DBD mutation: PPARg1 K132A/R137A, NR concentration 270 nM). A digest of the protocol: as §1
The subject of assay [15] is PPARg homodimer (NR concentration 180 nM). In outline: as §1
The subject of assay [16] is PXR:RXRa (NR concentration 270 nM, RXRa partner concentration 90 nM). A digest of the protocol: as §1
The subject of assay [17] is PXR homodimer (NR concentration 270 nM). In outline: as §1
Assay [18] relates to RARa:RXR (NR concentration 270 nM, RXRa partner concentration 90 nM). In outline:
as §1

Assay [19] relates to RARa homodimer (NR concentration 270 nM). In outline: as §1
Assay [20] has as its system RARb:RXRa (NR concentration 270 nM, RXRa partner concentration 90 nM). A digest of the protocol: as §1

For GCTCGGAGGTCAAGGTCAGAGCTTTGTCCGTAGA, the PBM binding z-score came out at 7.3 in [1]; 5.97 in assay [2]; 1.81 in [3]; 4.82 in [4]; 1.33 in assay [5]; 5.76 in assay [6]. For the same sequence, the PBM binding z-score is 6.41 in assay [7]; 6.35 in assay [8]; 2.69 in assay [9]; 5.23 in [10]; 3.94 in [11]; 4.68 in assay [12]. The PBM binding z-score in assay [13] is -0.342; in assay [14], -0.512; in assay [15], 4.12; in assay [16], 5.61; in [17], 1.32; in assay [18], 6.17. The PBM binding z-score in assay [19] came to 2.29; in [20], 5.37.
Consider TCTATTAGTTGATTAGGGCAACCTAAACAGCGGA, for which the PBM binding z-score amounted to 0.561 in [1]; 0.704 in [2]; 0.325 in [3]; 0.595 in assay [4]; 0.8 in assay [5]; 0.918 in assay [6]. In addition, the PBM binding z-score in assay [7] came out at 0.209; in [8], 1.95; in assay [9], 3.39; in [10] it was 2.86; in assay [11] it was 1.94; in [12], 1.73. The PBM binding z-score in assay [13] was 1.37; in [14] it was 1.62; in assay [15] it was 1.03; in [16] it was 0.712; in assay [17], -0.0681; in assay [18], 1.11. The values for the PBM binding z-score in [19] and in assay [20] were 1.09 and 1.14, respectively.
Take CGTCAAAATTCAACTAAGGTAACGTAAAGCACGC: the PBM binding z-score in assay [1] is 0.963; in [2] it was 0.314; in assay [3], 0.303; in assay [4] it was 0.543; in assay [5], 0.0502; in assay [6], 0.568. Further, the PBM binding z-score was 0.569 in [7]; 0.127 in [8]; -0.0256 in assay [9]; 0.246 in assay [10]; -0.174 in [11]; 0.543 in [12]. The PBM binding z-score in [13] is 0.555; in assay [14] it was 1.22; in assay [15], -0.0431; in [16], 0.326; in assay [17] it was 0.413; in assay [18] it was 1.71. For the same sequence, the results for the PBM binding z-score in assay [19] and in assay [20] were 1.69 and 0.577, respectively.
As to ACTAGTTGGTCAGCTGAGGTCATACACAATTCGG, the PBM binding z-score in assay [1] amounted to 3.84; in assay [2] it was 3.45; in assay [3] it was 3.44; in assay [4] it was 3.54; in assay [5] it was 1.09; in [6] it was 3.52. The PBM binding z-score in [7] was 1.43; in assay [8] it was 1.72; in assay [9] it was 0.448; in assay [10], 1.14; in assay [11], 1.47; in assay [12], 2.35. The PBM binding z-score in assay [13] was 1.46; in [14], 1.13; in assay [15] it was 3.38; in assay [16] it was 5.65; in assay [17], 3.46; in [18], 4.45. Also, the PBM binding z-score was determined as 0.98 in assay [19] and 3.15 in assay [20].
As for CCGACTGGGGCCAAGGTTACCATACTCAGTACGA, the PBM binding z-score in assay [1] is 0.714; in assay [2], 0.334; in [3], -0.174; in assay [4] it was 0.728; in assay [5], -0.267; in [6], 1.91. For the same sequence, the PBM binding z-score worked out at 3.85 in assay [7]; 4.51 in assay [8]; 1.74 in assay [9]; 3.8 in [10]; 0.261 in assay [11]; 1.58 in assay [12]. Also, the PBM binding z-score in [13] was -1.03; in assay [14], -0.715; in [15], 0.238; in [16], 0.644; in assay [17], 0.142; in assay [18], 1.14. Also, the PBM binding z-score in [19] was -0.0443; in [20] it was 1.77.
Consider GCTGCTAGGTCAACTGATGGTCCGCTAAAGCTCG, for which the PBM binding z-score was 3.85 in assay [1]; 2.46 in assay [2]; 0.00165 in [3]; 1.92 in assay [4]; -0.00733 in assay [5]; 3.41 in assay [6]. Besides, the PBM binding z-score in assay [7] is 2.32; in assay [8] it was 2.97; in [9], 0.463; in assay [10], 1.97; in assay [11], 4.62; in assay [12], 3.92. Also, the PBM binding z-score in [13] is -0.331; in assay [14], -0.853; in [15], 0.857; in assay [16], 0.939; in assay [17], -0.584; in [18] it was 2.05. For the same sequence, the figures for the PBM binding z-score in assay [19] and in assay [20] were -0.897 and 4.04, respectively.
